PubChem BioAssay
For some assays here: Potency and affinity values are given separately. The source made the active and inactive calls. Unless noted, no rule for the calls is given here.

Columns and labels:
[1] = antimalarial activity against Dd2 strain (AID 2302;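 active = growth inhibition above 50% at the single 2 µM test dose, taken to imply half-maximal potency below 2 µM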;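 also: 0% = DMSO untreated growth and 100% = chloroquine plus artemisinin killed control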); settings: P. falciparum Dd2 in RBCs, LDH growth readout, 72 h; at 2 µM; stronger effect = higher value
[2] = human hepatoma cell viability loss – ATP luminescence, cytotoxicity control for P. falciparum antimalarial project, primary screen (AID 2303;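 active = inhibition above 50%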;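 also: 0% = DMSO wells and 100% = digitonin-killed cells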); settings: HepG2 viability, 24-48 h, at 10 µM, stronger effect = higher value
[3] = target: L-lactate dehydrogenase (Plasmodium falciparum (isolate CDC / Honduras)) (UniProt Q27743); assay: PfLDH activity inhibition – cell lysate, 3D7 strain, counter-screen for P. falciparum growth inhibition project (AID 2304);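 also: 0% = vehicle and 100% = reference inhibitor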; settings: P. falciparum 3D7 crude extract, LDH APAD/NBT absorbance; at 2 µM; stronger effect = higher value
[4] = inhibition of 3D7 malaria parasite growth – strain 3D7 (AID 2306);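 also: 0% = DMSO wells and 100% = chloroquine plus artemisinin control wells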; settings: P. falciparum 3D7 erythrocytic growth, LDH absorbance, 72 h; at 2 µM; stronger effect = higher value
[5] = target: Calcium-dependent protein kinase 1 (Plasmodium falciparum (isolate 3D7)) (UniProt P62344); assay: PfCDPK1 kinase inhibitors, biochemical, TCAMS library (AID 1159585; cut-off not given, nearly all actives have IC50 up to about 0.98 µM;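 also: inhibitors leave more ATP so luminescence rises with inhibition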); settings: recombinant PfCDPK1, Kinase-Glo ATP depletion luminescence
[6] = target: Plasmodium falciparum protein kinase 6 (PK6, PF3D7_1337100) (UniProt Q8IDW1); assay: PfPK6 kinase inhibitors, biochemical, TCAMS library (AID 1159586); settings: recombinant PfPK6, Kinase-Glo ATP depletion luminescence
[7] = target: Protein kinase 7 (PK7), Plasmodium falciparum 3D7 (PF3D7_0213400) (UniProt Q7YTF7); assay: inhibition of Plasmodium PK7 catalytic activity – biochemical, TCAMS antimalarial set, Kinase-Glo luminescence (AID 1159587); settings: recombinant PfPK7, Kinase-Glo ATP depletion luminescence
[8] = target: Calcium-dependent protein kinase 4 (Plasmodium falciparum (isolate 3D7)) (UniProt Q8IBS5); assay: PfCDPK4 kinase inhibitors, biochemical, TCAMS library (AID 1159588; cut-off not given, nearly all actives have IC50 up to about 0.91 µM); settings: recombinant PfCDPK4, Kinase-Glo ATP depletion luminescence
Chain of Calcium-dependent protein kinase 4 (Plasmodium falciparum (isolate 3D7)) (Q8IBS5 whole entry, looked up): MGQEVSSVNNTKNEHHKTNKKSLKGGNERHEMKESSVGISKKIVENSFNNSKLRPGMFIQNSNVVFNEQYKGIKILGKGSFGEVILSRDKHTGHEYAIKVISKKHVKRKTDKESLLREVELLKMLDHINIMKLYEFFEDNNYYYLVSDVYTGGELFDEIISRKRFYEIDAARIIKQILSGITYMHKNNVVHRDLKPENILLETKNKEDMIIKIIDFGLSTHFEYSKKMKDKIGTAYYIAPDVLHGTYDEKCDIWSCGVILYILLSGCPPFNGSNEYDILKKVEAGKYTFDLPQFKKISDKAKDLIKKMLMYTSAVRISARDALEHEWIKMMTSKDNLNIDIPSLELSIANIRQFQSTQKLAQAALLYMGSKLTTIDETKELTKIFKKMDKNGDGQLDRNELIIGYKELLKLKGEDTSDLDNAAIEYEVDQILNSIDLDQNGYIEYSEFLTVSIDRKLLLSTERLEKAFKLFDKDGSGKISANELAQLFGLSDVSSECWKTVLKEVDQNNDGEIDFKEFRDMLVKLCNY

Chain of Calcium-dependent protein kinase 1 (Plasmodium falciparum (isolate 3D7)) (P62344 whole entry, looked up): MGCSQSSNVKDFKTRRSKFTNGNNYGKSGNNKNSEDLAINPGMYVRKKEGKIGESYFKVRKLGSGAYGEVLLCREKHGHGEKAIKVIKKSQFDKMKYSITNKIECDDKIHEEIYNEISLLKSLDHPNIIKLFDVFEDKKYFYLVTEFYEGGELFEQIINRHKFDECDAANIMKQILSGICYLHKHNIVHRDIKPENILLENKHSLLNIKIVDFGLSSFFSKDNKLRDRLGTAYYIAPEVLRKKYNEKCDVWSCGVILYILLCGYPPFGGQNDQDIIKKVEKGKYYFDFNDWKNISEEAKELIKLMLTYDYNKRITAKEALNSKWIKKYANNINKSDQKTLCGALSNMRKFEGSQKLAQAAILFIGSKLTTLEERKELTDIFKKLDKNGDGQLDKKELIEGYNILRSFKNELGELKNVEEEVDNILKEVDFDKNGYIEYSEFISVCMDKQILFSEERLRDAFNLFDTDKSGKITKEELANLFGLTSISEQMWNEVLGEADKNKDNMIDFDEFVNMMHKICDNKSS
Chain of Plasmodium falciparum protein kinase 6 (PK6, PF3D7_1337100) (Q8IDW1 1-305): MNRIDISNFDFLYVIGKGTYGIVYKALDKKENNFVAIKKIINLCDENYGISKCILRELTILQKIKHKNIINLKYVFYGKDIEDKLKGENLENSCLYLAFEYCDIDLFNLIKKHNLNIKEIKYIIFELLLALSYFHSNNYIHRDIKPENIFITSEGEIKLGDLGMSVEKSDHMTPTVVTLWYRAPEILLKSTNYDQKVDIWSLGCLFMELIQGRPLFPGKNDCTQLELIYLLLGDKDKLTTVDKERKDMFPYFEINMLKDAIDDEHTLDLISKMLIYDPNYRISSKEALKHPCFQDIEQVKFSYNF
Chain of Protein kinase 7 (PK7), Plasmodium falciparum 3D7 (PF3D7_0213400) (Q7YTF7 1-343): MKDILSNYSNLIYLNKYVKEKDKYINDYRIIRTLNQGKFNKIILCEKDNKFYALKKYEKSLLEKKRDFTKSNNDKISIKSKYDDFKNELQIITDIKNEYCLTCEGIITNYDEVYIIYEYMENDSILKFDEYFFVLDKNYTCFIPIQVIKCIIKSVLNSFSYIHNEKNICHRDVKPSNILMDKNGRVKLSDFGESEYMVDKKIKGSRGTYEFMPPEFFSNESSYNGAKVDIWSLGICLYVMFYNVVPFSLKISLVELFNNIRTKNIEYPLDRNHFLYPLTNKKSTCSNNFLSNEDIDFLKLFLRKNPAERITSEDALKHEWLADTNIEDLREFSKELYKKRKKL
Chain of L-lactate dehydrogenase (Plasmodium falciparum (isolate CDC / Honduras)) (Q27743 whole entry, looked up): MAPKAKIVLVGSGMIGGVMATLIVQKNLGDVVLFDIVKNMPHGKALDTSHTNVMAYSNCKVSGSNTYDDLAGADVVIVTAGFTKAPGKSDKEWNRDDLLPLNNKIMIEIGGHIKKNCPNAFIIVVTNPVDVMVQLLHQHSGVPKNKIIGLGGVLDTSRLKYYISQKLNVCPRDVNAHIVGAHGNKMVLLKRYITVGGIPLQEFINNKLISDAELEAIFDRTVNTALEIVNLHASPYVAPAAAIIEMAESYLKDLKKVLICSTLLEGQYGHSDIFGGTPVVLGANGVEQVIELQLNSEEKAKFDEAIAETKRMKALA

c1cncc(CNc2ncc(-c3ccsc3)c(-c3nccs3)n2)c1
active: growth inhibition [1] 63% | growth inhibition [4] 81%
inactive: inhibition [2] -6% | inhibition [3] 2% | outcome [5] | outcome [6] | outcome [7] | outcome [8]

CCn1ccc2c3c(N)nc(N)nc3ccc21
active: inhibition [2] 61% | growth inhibition [4] 99%
inactive: growth inhibition [1] 2% | inhibition [3] 6% | outcome [5] | outcome [6] | outcome [7] | outcome [8]

CCC(C)c1ccc(NC(=O)Nc2ccnc3ccccc23)cc1 (stereo not given)
active: growth inhibition [4] 98%
inactive: growth inhibition [1] 42% | inhibition [2] 27% | inhibition [3] -2% | outcome [5] | outcome [6] | outcome [7] | outcome [8]

Cc1cnc(C(=O)Nc2ccc(-c3cccc(-c4nc5ccccc5[nH]4)c3)cc2)cn1
active: inhibition [2] 77% | growth inhibition [4] 93%
inactive: growth inhibition [1] 8% | inhibition [3] -3% | outcome [5] | outcome [6] | outcome [7] | outcome [8]

CC(C)=CCN1CCC(C(=O)Nc2ccc(-c3nc4ccccc4[nH]3)cc2)CC1
inactive: growth inhibition [1] -1% | inhibition [2] -2% | inhibition [3] -3% | outcome [5] | outcome [6] | outcome [7] | outcome [8]
active: growth inhibition [4] 95%

CS(=O)(=O)Nc1ccc2[nH]cc(C3CCN(CC4CCC(NC(=O)/C=C/c5ccc(Cl)c(Cl)c5)CC4)CC3)c2n1 (stereo not given)
active: growth inhibition [4] 99%
inactive: growth inhibition [1] 10% | inhibition [2] 2% | inhibition [3] -5% | outcome [5] | outcome [6] | outcome [7] | outcome [8]

CCCCCCCN1CC[C@H](NC(=O)Nc2ccnc3ccc(OC)cc23)[C@H](C(=O)OCC)C1
inactive: inhibition [2] 11% | inhibition [3] 7% | outcome [5] | outcome [6] | outcome [7] | outcome [8]
active: growth inhibition [1] 73% | growth inhibition [4] 101%

CS(=O)(=O)c1cccc(-c2cnc(N)c3cc(-c4cccc(F)c4)ccc23)c1
active: growth inhibition [4] 97%
inactive: growth inhibition [1] 13% | inhibition [2] 45% | inhibition [3] 2% | outcome [5] | outcome [6] | outcome [7] | outcome [8]

COc1ccccc1NC(=O)Nc1cccc(-c2ccc(-c3nc4ccc(C(F)(F)F)cc4[nH]3)cc2)c1
active: growth inhibition [1] 76% | growth inhibition [4] 100%
inactive: inhibition [2] 28% | inhibition [3] 5% | outcome [5] | outcome [6] | outcome [7] | outcome [8]

Fc1ccc2nc(-c3ccc(-c4ccc(CN5CCN(c6ccncc6)CC5)cc4)cc3)[nH]c2c1
inactive: inhibition [2] 37% | inhibition [3] 6% | outcome [5] | outcome [6] | outcome [7] | outcome [8]
active: growth inhibition [1] 101% | growth inhibition [4] 102%

CNC(=S)NN=C(C)c1ccccn1
inactive: inhibition [3] -4% | outcome [5] | outcome [6] | outcome [7] | outcome [8]
active: growth inhibition [1] 99% | inhibition [2] 64% | growth inhibition [4] 98%

C=C[C@H]1CN(CCCCCCC)CC[C@H]1C[C@@H](Cc1ccnc2ccc(OC)cc12)OC(=O)[C@](OC)(c1ccccc1)C(F)(F)F
inactive: inhibition [2] 12% | inhibition [3] 7% | outcome [5] | outcome [6] | outcome [7] | outcome [8]
active: growth inhibition [1] 96% | growth inhibition [4] 96%

CCOC(=O)[C@H](Cc1cccc2ccccc12)NC(=O)[C@H](CCC(=O)OC(C)(C)C)NC(=O)c1ccc(N(C)Cc2cnc3nc(N)nc(N)c3n2)cc1
active: growth inhibition [1] 96% | inhibition [2] 66% | growth inhibition [4] 93%
inactive: inhibition [3] -2% | outcome [5] | outcome [6] | outcome [7] | outcome [8]

COc1cc(F)c2ncc(Cl)c(CCN3CCC(NCc4ccc5c(n4)NC(=O)CS5)CC3)c2c1
active: growth inhibition [4] 99%
inactive: growth inhibition [1] 41% | inhibition [2] 18% | inhibition [3] 3% | outcome [5] | outcome [6] | outcome [7] | outcome [8]

COc1ccc2nc3cc(Cl)ccc3c(Nc3ccc(O)c(CNC(C)C)c3)c2c1
inactive: inhibition [2] 5% | inhibition [3] -1% | outcome [5] | outcome [6] | outcome [7] | outcome [8]
active: growth inhibition [1] 100% | growth inhibition [4] 102%

CN(C(=O)c1nn(-c2ccccn2)c2nccc(-c3cccs3)c12)C1CCCCC1
active: growth inhibition [4] 87%
inactive: growth inhibition [1] 1% | inhibition [2] 4% | inhibition [3] -1% | outcome [5] | outcome [6] | outcome [7] | outcome [8]

Cc1cccc2[nH]c(-c3cccc(-c4ccc(NC(=O)C(C)C(=O)NC(C)C)cc4)c3)nc12 (stereo not given)
active: growth inhibition [4] 85%
inactive: growth inhibition [1] 26% | inhibition [2] 13% | inhibition [3] -3% | outcome [5] | outcome [6] | outcome [7] | outcome [8]

CCCOc1cc(NC(=O)Nc2ccnc3ccccc23)cc(OCCC)c1
inactive: inhibition [2] 6% | inhibition [3] -1% | outcome [5] | outcome [6] | outcome [7] | outcome [8]
active: growth inhibition [1] 98% | growth inhibition [4] 102%

O=c1cc(NCCCCNCc2cccc(C(F)(F)F)c2)[nH]c2ccccc12
inactive: growth inhibition [1] 34% | inhibition [2] 13% | inhibition [3] -1% | outcome [5] | outcome [6] | outcome [7] | outcome [8]
active: growth inhibition [4] 94%

CCOC(=O)c1ccc(NC(=O)Nc2cccc(-c3cccc(-c4nc5c(C)cccc5[nH]4)c3)c2)cc1
inactive: inhibition [2] 37% | inhibition [3] 0% | outcome [5] | outcome [6] | outcome [7] | outcome [8]
active: growth inhibition [1] 99% | growth inhibition [4] 100%

O=C(C=Cc1cccs1)Nc1ccc(-c2nc3ccccc3[nH]2)cc1
inactive: growth inhibition [1] 3% | inhibition [2] -4% | inhibition [3] 4% | outcome [5] | outcome [6] | outcome [7] | outcome [8]
active: growth inhibition [4] 83%

CC(C)(C)c1ccc(NC(=O)c2ccc(CN3CCCN(Cc4cccc(Cl)c4)CC3)cc2)cc1
inactive: growth inhibition [1] 7% | inhibition [2] 43% | inhibition [3] -3% | outcome [5] | outcome [6] | outcome [7] | outcome [8]
active: growth inhibition [4] 96%

CCCNc1ccc2nccc(CCN3CCC(NCc4ccc5c(n4)NC(=O)CS5)CC3)c2n1
inactive: growth inhibition [1] -1% | inhibition [2] 24% | inhibition [3] -1% | outcome [5] | outcome [6] | outcome [7] | outcome [8]
active: growth inhibition [4] 103%

CC(Cc1ccc(OCCN2CCN(c3cccc(Cl)c3)CC2)cc1)NCC(O)c1cccc(C(F)(F)F)c1 (stereo not given)
active: growth inhibition [1] 98% | inhibition [2] 100% | growth inhibition [4] 99%
inactive: inhibition [3] -1% | outcome [5] | outcome [6] | outcome [7] | outcome [8]

O=C(Nc1ccc([N+](=O)[O-])cc1Cl)c1cc2ccccc2cc1O
inactive: growth inhibition [1] 28% | inhibition [2] 6% | inhibition [3] 0% | outcome [5] | outcome [6] | outcome [7] | outcome [8]
active: growth inhibition [4] 94%

Cc1ccc(Nc2ccnc3cc(-c4nccs4)ccc23)cc1C(O)c1ccccc1 (stereo not given)
inactive: inhibition [2] 23% | inhibition [3] -8% | outcome [5] | outcome [6] | outcome [7] | outcome [8]
active: growth inhibition [1] 83% | growth inhibition [4] 85%

Cc1ccc2nc3c(cc(C(=O)NCCc4ccccc4)c(=N)n3CCCOC(C)C)c(=O)n2c1
active: growth inhibition [4] 96%
inactive: growth inhibition [1] 12% | inhibition [2] 15% | inhibition [3] 0% | outcome [5] | outcome [6] | outcome [7] | outcome [8]

COc1ccccc1C1CCN(C2CCC(NC(=O)c3ccc4nc(-c5ccc(C)cc5)[nH]c4c3)CC2)CC1 (stereo not given)
inactive: inhibition [3] 4% | outcome [5] | outcome [6] | outcome [7] | outcome [8]
active: growth inhibition [1] 100% | inhibition [2] 100% | growth inhibition [4] 101%

CN1CCN(Cc2cc3cc(NC(=O)/C=C/c4ccc(Cl)cc4)ccc3s2)CC1
inactive: growth inhibition [1] 20% | inhibition [3] 2% | outcome [5] | outcome [6] | outcome [7] | outcome [8]
active: inhibition [2] 51% | growth inhibition [4] 100%

Nc1cc(-c2cc3c(OCc4ccccc4)cccc3[nH]2)ccn1
active: growth inhibition [4] 85%
inactive: growth inhibition [1] 15% | inhibition [2] 23% | inhibition [3] 4% | outcome [5] | outcome [6] | outcome [7] | outcome [8]

OC(c1n[nH]c(=S)n1-c1ccccc1)C(O)c1n[nH]c(=S)n1-c1ccccc1 (stereo not given)
inactive: inhibition [2] 18% | inhibition [3] 4% | outcome [5] | outcome [6] | outcome [7] | outcome [8]
active: growth inhibition [1] 89% | growth inhibition [4] 92%

COc1cc(C=Cc2ccc3ccccc3n2)cc(Br)c1OCC(=O)N(C)C
inactive: inhibition [2] 28% | inhibition [3] 3% | outcome [5] | outcome [6] | outcome [7] | outcome [8]
active: growth inhibition [1] 87% | growth inhibition [4] 99%

O=C(NCCCN1CCN(c2cccc(Cl)c2)CC1)c1ccc(-c2nc3cc(Cl)c(Cl)cc3[nH]2)cc1
inactive: inhibition [2] 3% | inhibition [3] -1% | outcome [5] | outcome [6] | outcome [7] | outcome [8]
active: growth inhibition [1] 95% | growth inhibition [4] 98%

COc1ccc(Nc2nc(N)c3cc(OC)c(OC)cc3n2)cc1OC
inactive: growth inhibition [1] 5% | inhibition [2] -4% | inhibition [3] -7% | outcome [5] | outcome [6] | outcome [7] | outcome [8]
active: growth inhibition [4] 99%

CC(=O)Nc1ncc(C(=O)Nc2cccc(-c3cccc(-c4nc5c(C)cccc5[nH]4)c3)c2)s1
active: growth inhibition [1] 64% | growth inhibition [4] 94%
inactive: inhibition [2] 15% | inhibition [3] 4% | outcome [5] | outcome [6] | outcome [7] | outcome [8]

CSc1cccc(NC(=O)c2cc3ccccc3oc2=O)c1
inactive: inhibition [2] -4% | inhibition [3] 4% | outcome [5] | outcome [6] | outcome [7] | outcome [8]
active: growth inhibition [1] 75% | growth inhibition [4] 92%

Cc1cc(C(=O)Nc2ccc(-c3nc4ccccc4[nH]3)cc2)ccc1[N+](=O)[O-]
inactive: growth inhibition [1] 47% | inhibition [3] 1% | outcome [5] | outcome [6] | outcome [7] | outcome [8]
active: inhibition [2] 55% | growth inhibition [4] 101%

CCN(CCCN1CCCCC1)c1nccc(Nc2ccc(Cl)cc2)n1
inactive: inhibition [2] 19% | inhibition [3] -1% | outcome [5] | outcome [6] | outcome [7] | outcome [8]
active: growth inhibition [1] 63% | growth inhibition [4] 89%

CCC[C@@H]([C@@H](CC(C)C)C(=O)N[C@@H](CCCCNC(=O)c1ccccn1)C(=O)Nc1nccs1)N(O)C=O
active: growth inhibition [1] 100% | growth inhibition [4] 101%
inactive: inhibition [2] -23% | inhibition [3] -3% | outcome [5] | outcome [6] | outcome [7] | outcome [8]

O=C(NCCCCN1CCC(c2ccc(-c3ccco3)cc2)CC1)c1ccc(NC(=O)c2ccc(Cl)cc2)cc1
active: growth inhibition [1] 97% | growth inhibition [4] 100%
inactive: inhibition [2] 26% | inhibition [3] 6% | outcome [5] | outcome [6] | outcome [7] | outcome [8]
